The values below come from PubChem BioAssay (NCATS).

Assay [1] in a line: BET inhibitor-based combinations targeting novel dependencies in MECOM-rearranged (r) AML: SET-2 cell line (AID 2202231).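 For viability: plate controls were DMSO treated cells for no effect and wells without cells for full effect.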 Note: nearly all actives have a fitted effect of over 35% in size. Particulars: SET-2 AML cells viability, CellTiter-Glo luminescence, 48 h; viability: active compounds read low, concentration not given here. In a few lines: (§1)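 Each compound was tested at eleven concentrations on cells seeded at 500/well. After two days' incubation, ATP-based luminescence reported viability; responses relative to DMSO and blank wells yielded AUC and cell-line-centred Z-AUC.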
For orientation: Cellular ATP, detected with luciferase, serves as a proxy for viable cell number.

Assay [2] is described as follows: BET inhibitor-based combinations targeting novel dependencies in MECOM-rearranged (r) AML: OCI-AML3 cell line (AID 2202232). Note: nearly all actives have a fitted effect of over 35% in size. Particulars: Potency: OCI-AML3 viability. In a few lines: as §1
Assay [3] in a line: BET inhibitor-based combinations targeting novel dependencies in MECOM-rearranged (r) AML: MV-4-11 cell line (AID 2202233). Note: nearly all actives have a fitted effect of over 45% in size. The method, boiled down:
(§2)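 First, 500 cells per well were seeded; next, drugs were pinned as 11-point doses; then plates sat 48 hr in the incubator; finally CellTiter-Glo was added and luminescence read, with AUC and Z-AUC computed.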

Assay [4] can be described thus: BET inhibitor-based combinations targeting novel dependencies in MECOM-rearranged (r) AML: UCSD-AML1 cell line (AID 2202235). Note: nearly all actives have a fitted effect of over 40% in size. In a few lines: as §2
A short description of assay [5]: BET inhibitor-based combinations targeting novel dependencies in MECOM-rearranged (r) AML: AML-191 cell line (AID 2202236; note: nearly all actives have a fitted effect of over 35% in size). In a few lines: as §1
The nature of assay [6]: BET inhibitor-based combinations targeting novel dependencies in MECOM-rearranged (r) AML: AML-194 cell line (AID 2202237; note: nearly all actives have a fitted effect of over 40% in size). The method, boiled down:
as §1

Assay [7] is described as follows: BET inhibitor-based combinations targeting novel dependencies in MECOM-rearranged (r) AML: HNT-34 cell line (AID 2202234). Note: nearly all actives have a fitted effect of over 35% in size. In a few lines:
as §2

Results filed as inconclusive are left out. Values without a mark were called inactive. Calls of active or inactive are those of the source. Calls come from the whole dose curve; as a rule, active = well fitted curve in the direction sought with a large enough effect; inconclusive = small, poorly fitted or top-dose-only effect, or another doubt; inactive = no such curve, though single readings can be large; an effect the other way counts as inactive or inconclusive.
Potency is the fitted concentration of half-maximal effect.

Take `Cc1ncsc1-c1ccc([C@H](C)NC(=O)[C@@H]2C[C@@H](O)CN2C(=O)[C@@H](NC(=O)COCCCOCCNC(=O)C[C@@H]2N=C(c3ccc(Cl)cc3)c3c(sc(C)c3C)-n3c(C)nnc32)C(C)(C)C)cc1`: the Potency was 3.72 µM (active) in assay [1]; 0.0093 µM (active) in assay [2]; 0.0047 µM (active) in assay [3]; 0.0833 µM (active) in assay [4]; 0.209 µM (active) in assay [5]; 0.186 µM (active) in assay [6].
For the molecule `CNC(=O)CCc1cc(-c2ccc(-c3ccc(C(F)(F)F)cc3)cc2)n(-c2ccc(N3CCNCC3)cc2)n1`, the Potency is 7.42 µM (active) in assay [1], 5.9 µM (active) in assay [2], 8.33 µM (active) in assay [7] and 5.9 µM (active) in assay [5].
Regarding `CNC(=O)[C@H](Cc1c[nH]c2ccccc12)NC(=O)[C@@H](CC(=O)NO)CC(C)C`, the viability in assay [1] is 112%. Further, the Potency entry in assay [2], in assay [4], in assay [5] and in assay [6] was “inactive” each time.
On to `Nc1ccn([C@@H]2O[C@H](CO)[C@@H](O)C2O)c(=O)n1` (stereo partly drawn), for which the Potency in assay [1] is 0.332 µM (active); in assay [2], 3.32 µM (active); in assay [7] it was 0.0742 µM (active); in assay [4] it was 0.0295 µM (active); in assay [5], 0.0742 µM (active); in assay [6], 0.0525 µM (active).
Regarding `O=C(CCCCCCNC(=O)c1cnc(N(c2ccccc2)c2ccccc2Cl)nc1)NO`, the Potency in assay [1] was 9.34 µM (active); in assay [2], 7.42 µM (active); in assay [7], 9.34 µM (active); in assay [4], 9.34 µM (active); in assay [5] it was 7.42 µM (active); in assay [6], 10.5 µM (active).
As for `C[C@@H](O[C@H]1OCCN(Cc2n[nH]c(=O)[nH]2)[C@@H]1c1ccc(F)cc1)c1cc(C(F)(F)F)cc(C(F)(F)F)c1`, the Potency was 20.9 µM (active) in assay [1], 18.6 µM (active) in assay [2], 18.6 µM (active) in assay [7] and 16.6 µM (active) in assay [5].
In the case of `Cc1cc(C)c(S(=O)(=O)N(CCc2cccc(Br)c2)Cc2ccc(-c3cccc(S(C)(=O)=O)c3)cc2)c(C)c1`, in assay [1], the viability was 117%. The Potency result in assay [2], in assay [4], in assay [5] and in assay [6] was “inactive” in each case.
Consider `NC(=S)N/N=C/c1ncccc1N`, for which the Potency in assay [1] was 16.6 µM (active); in assay [2], 5.25 µM (active); in assay [7] it was 16.6 µM (active); in assay [4], 5.9 µM (active); in assay [5], 23.5 µM (active); in assay [6], 20.9 µM (active).
For `c1ccc(-c2nn3c(c2-c2ccnc4cc(OCCN5CCOCC5)ccc24)CCC3)nc1`, in assay [1], the viability is 81.4%. Moreover, the Potency entry in assay [2] is “inactive”. Also, the results for the Potency in assay [4] and in assay [5] were 20.9 µM (active) and 18.6 µM (active), respectively.
On to `CN1CCN(c2ccc3nc(-c4c(N)c5c(F)cccc5[nH]c4=O)[nH]c3c2)CC1`, for which the Potency in assay [1] is 4.17 µM (active); in assay [2] it was 4.68 µM (active); in assay [7], 0.833 µM (active); in assay [4] it was 3.32 µM (active); in assay [5] it was 1.86 µM (active); in assay [6], 1.86 µM (active).
Consider `CCN(CC)CCNc1ccc(C)c2sc3ccccc3c(=O)c12`, for which the Potency in assay [1] was 18.6 µM (active); in assay [2] it was 14.8 µM (active); in assay [7], 16.6 µM (active); in assay [4], 16.6 µM (active); in assay [5], 16.6 µM (active); in assay [6], 16.6 µM (active).
Take `c1ccc2c(Cc3c[nH]c4ccccc34)c[nH]c2c1`: the viability in assay [1] was 103%. For the same molecule, the Potency result in assay [2], in assay [4], in assay [5] and in assay [6] was “inactive” in each case.
For the molecule `O=C1CC[C@H](N2Cc3c(OCc4ccc(CN5CCOCC5)cc4)cccc3C2=O)C(=O)N1`, the viability in assay [1] is 102%. In addition, the Potency result in assay [2], in assay [7], in assay [5] and in assay [6] was “inactive” in each case.
Regarding `CNS(=O)(=O)Nc1nccc(Cc2c(C)c3ccc(Oc4ncccn4)cc3oc2=O)c1F`, the Potency in assay [1] is 3.72 µM (active); in assay [2], 0.0332 µM (active); in assay [4], 0.525 µM (active).
In the case of `O=C(/C=C\n1cnc(-c2cc(C(F)(F)F)cc(C(F)(F)F)c2)n1)NNc1ccccn1`, the Potency is 0.934 µM (active) in assay [1]; 0.833 µM (active) in assay [2]; 0.468 µM (active) in assay [4]; 0.525 µM (active) in assay [5]; 0.417 µM (active) in assay [6].
With `Clc1ccc(CCC(Cn2ccnc2)Sc2c(Cl)cccc2Cl)cc1` (stereo not drawn), in assay [1], the viability was 81.3%. For the same molecule, the Potency entry in assay [2], in assay [4], in assay [5] and in assay [6] was “inactive” in each case.
`CC[C@H]1OC(=O)[C@H](C)C(=O)[C@H](C)[C@@H](O[C@H]2O[C@H](C)C[C@H](N(C)C)[C@H]2O)[C@](C)(OC)C[C@@H](C)C(=O)[C@H](C)[C@H]2N(CCCCn3cnc(-c4cccnc4)c3)C(=O)O[C@]12C`: the viability in assay [1] was 101%. Besides, the Potency entry in assay [2], in assay [4], in assay [5] and in assay [6] was “inactive” in each case.
As for `Cc1ccc(C2=Nc3ccc(Cl)cc3OC2)cc1`, the Potency in assay [1] was 8.33 µM (active); in assay [2] it was 10.5 µM (active). Further, the Potency result in assay [4], in assay [5] and in assay [6] was “inactive” throughout.
Consider `NC(=O)c1cc(F)cc2c1C(=O)N(C1CCN(C3CCC(F)(F)CC3)CC1)C2`, for which the viability in assay [1] is 106%. Further, the Potency entry in assay [2], in assay [4], in assay [5] and in assay [6] was “inactive” in each case.
Regarding `O=C1CC(c2c[nH]c3ccc(F)cc23)C(=O)N1` (stereo not drawn), the viability in assay [1] was 111%. Besides, the Potency entry in assay [2], in assay [7], in assay [4], in assay [5] and in assay [6] was “inactive” in each case.
Take `O=C(O)CC(C(=O)O)n1c(O)c(C2=c3cc(Br)ccc3=NC2=O)sc1=S` (stereo not drawn): the viability in assay [1] was 100%. Moreover, the Potency entry in assay [2], in assay [7], in assay [4], in assay [5] and in assay [6] was “inactive” in each case.
With `C#C[C@]1(O)CC[C@H]2[C@@H]3[C@H](C)CC4=C(CCC(=O)C4)[C@H]3CC[C@@]21C`, in assay [1], the viability is 111%. The Potency in assay [2] is 16.6 µM (active). Besides, the Potency entry in assay [4], in assay [5] and in assay [6] was “inactive” in each case.

What is called viability is a read-out of living cells in per cent, often relative to untreated cells.
